# Target: Solute carrier family 2, facilitated glucose transporter member 1 (Homo sapiens) (UniProt P11166)
# Assay: ST_JUDE_LEISH: Cytotoxicity at 2uM final concentration against transgenic Leishmania Mexicana promastigotes LmGLUT1 that are glucose transport deficient and complemented with the human glucose transporter GLUT1. Activity is measured by DNA content using SYBR green in vitro
# Assay type: functional
# Solute carrier family 2, facilitated glucose transporter member 1 (Homo sapiens), sequence (P11166 whole entry): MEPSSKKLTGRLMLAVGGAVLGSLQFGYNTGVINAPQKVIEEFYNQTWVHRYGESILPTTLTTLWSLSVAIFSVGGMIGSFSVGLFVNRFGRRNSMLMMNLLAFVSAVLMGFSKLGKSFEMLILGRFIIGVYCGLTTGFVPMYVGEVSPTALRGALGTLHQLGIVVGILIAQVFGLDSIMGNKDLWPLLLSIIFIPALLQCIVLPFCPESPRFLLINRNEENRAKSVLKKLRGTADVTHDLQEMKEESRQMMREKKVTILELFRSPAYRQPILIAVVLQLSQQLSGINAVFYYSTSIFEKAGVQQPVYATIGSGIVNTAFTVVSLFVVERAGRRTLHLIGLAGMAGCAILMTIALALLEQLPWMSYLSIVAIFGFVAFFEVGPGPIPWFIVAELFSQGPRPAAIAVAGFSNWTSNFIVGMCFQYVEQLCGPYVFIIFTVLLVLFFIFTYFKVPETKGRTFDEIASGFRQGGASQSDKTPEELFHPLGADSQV
row,Compound,inhibition [%]
1,Cn1c(Nc2cc(C(C)(C)C)on2)nc2cc(Nc3ccnc(Nc4cccc(S(=O)(=O)N5CCOCC5)c4)n3)ccc21,5.63
2,CCOC(=O)c1cncc(/C=C/c2cc(C)cnc2N)c1,5.82
3,COC(=O)c1ccc2nc(-c3cc(-c4cccc(-c5ccccc5)c4)cnc3N)[nH]c2c1,5.22
4,Cc1ccc2cc(NC(=O)CCCCCCCON3C(N)=NC(N)=NC34CCCCC4)ccc2n1,-1.59
5,Cc1ccc(CCOCCCCCNCC(O)c2cc(Cl)c(N)c(Cl)c2)cc1 (stereo not given),1.04
6,O=S(=O)(NCCN1CCCC1)c1ccc(-c2ccc(CNC3Cc4ccccc4C3)cc2)s1,5.8
7,CCc1ccc(S(=O)(=O)Nc2cccc(CCN3CCC(N4CCCCC4)CC3)c2)cc1,1.95
8,Cc1ccnc(NC(c2cccc(OCc3ccccc3)c2)c2ccc3cccnc3c2O)c1 (stereo not given),0.07
9,CNC(=O)NC1CCN(Cc2c(-c3cccs3)nc3ccccc3c2C(=O)N[C@@H](C)C2CCCCC2)CC1,-1.53
10,O=C(Nc1cccc(-c2nn3ncccc3c2-c2ccnc(Nc3cccc(-c4cnco4)c3)n2)c1)c1c(F)cccc1F,6.24
11,Cc1cccc(NC(=O)N(Cc2cc3cc(C)cc(C)c3[nH]c2=O)C2CC2)c1,9.62
12,COc1cc2nc(NC3CCN(Cc4ccccc4)CC3)nc(N)c2cc1OC,3.62
13,CS(=O)(=O)N1CC2(CCN(CCC(NC(=O)NCc3ccc(Cl)c(Cl)c3)c3ccc(Cl)c(Cl)c3)CC2)c2ccccc21 (stereo not given),0.66
14,CCCCCCN1CCCN(Cc2ccc(C(=O)Nc3ccc(CCC)cc3)cc2)CC1,9.31
15,Cc1ccc(Oc2ccc(NC(=O)CNc3ccccc3N3CCCC3=O)cc2)cc1,6
16,CCCCCCOc1ccc(C(=O)NCCC2CCN(CCCCCNC(=O)C=Cc3ccc(Cl)c(Cl)c3)CC2)cc1,-0.8
17,COc1ccc(-c2nonc2NC(=O)c2ccc(C(C)(C)C)cc2)cc1OC,-0.32
18,CC(Cl)=CCc1c(C)nc2c(ccc3ccccc32)c1O,4.44
19,O=C(Nc1cccc(-c2ccc(CN3CCC(O)CC3)cc2)c1)c1cccc(Cl)c1,3.01
20,COc1ccc(Nc2nc(=Nc3ccccc3)nc(NN=Cc3cc(Cl)ccc3O)[nH]2)cc1,1.37

row,Compound,inhibition [%]
1,C=CCOC1OC(COC(c2ccccc2)(c2ccccc2)c2ccccc2)C(OC(C)=O)C(OC(C)=O)C1NC(C)=O (stereo not given),1.33
2,CCc1ccc(C2=Nn3c(nnc3-c3cccs3)SC2)cc1,2.35
3,O=[N+]([O-])c1ccc2nccnc2c1,6.19
4,CN(C)CCNCc1cccc(-c2ccc3c(Nc4ccc(Oc5ccccn5)cc4)ccnc3c2)c1,0.48
5,CC(=O)Nc1ccc(C(=O)Nc2ccc(-c3cccc(-c4nc5ccccc5[nH]4)c3)cc2)cn1,0.89
6,O=C(NC1CCC(N2CCC(c3nc4ccccc4s3)CC2)CC1)c1cc2ccccc2[nH]1 (stereo not given),-0.44
7,O=C(Nc1cccc(C(F)(F)F)c1)c1cccc(S(=O)(=O)NCC2CCCN2CC2CCCCC2)c1 (stereo not given),5.37
8,O=c1cc(NCCCNC(CNCCc2ccccc2)c2cc(Br)cc(Br)c2)[nH]c2ccccc12 (stereo not given),2.57
9,CCNc1cc(C(=O)N[C@@H](Cc2cc(F)cc(F)c2)[C@H](O)CNCc2cccc(C(F)(F)F)c2)cc(N2CCCCS2(=O)=O)c1,-0.07
10,Cc1ccccc1C1CCN(C2CCC(NC(=O)/C=C/c3c[nH]c4ccccc34)CC2)CC1 (stereo not given),2.31
11,CO/C(=C\C=C\c1cc2cc(Cl)c(Cl)cc2[nH]1)C(=O)NC1CCN(CCCc2ccccc2)CC1,0.89
12,CCCN(CCC)CCOc1ccc(C(O)(C#CC(O)(c2ccc(OCCN(CCC)CCC)cc2)c2cccc(Cl)c2)c2cccc(Cl)c2)cc1 (stereo not given),7.1
13,Cc1ccccc1C1CCN(c2ccc(C(=O)Nc3ccccc3)cn2)CC1,-0.55
14,COc1cc2c(cc1OCCN1CCC(N3CCCC3)CC1)N(C(=O)/C=C/c1ccccc1Cl)CC2,1.15
15,COc1cccc(CN2Cc3ccccc3OC3(CCN(Cc4c[nH]c5cnccc45)CC3)C2)c1,-0.87
16,Oc1cc(Nc2ccnc3cc(-c4cccc(CN5CCCCC5)c4)ccc23)c(F)cc1Cl,3.41
17,CN(C)CCOc1cc(NC(=O)Nc2ccc(-c3ccncc3)c(Cl)c2)ccc1I,2.24
18,N=C(N)NN=Cc1cc([N+](=O)[O-])ccc1Sc1ccccc1CO,1.08
19,NCc1ccc(CNCc2ccc(-c3ccc(-c4nc5cc(F)ccc5[nH]4)cc3)cc2)cc1,10.3
20,CC(=O)Nc1cccc(Nc2nccc(Nc3ccc(Oc4ccccc4)cc3)n2)c1,1.64
